Assay results taken from PubChem BioAssay AID651602 (The Scripps Research Institute Molecular Screening Center, 2012).
The campaign covered roughly 360,000 compounds. About 950 (0.26%) were called active. The sample holds actives, similar compounds and a random draw of the others, so the mix is not that of the screen. Values without a mark were called inactive. Rule as the data show it: active = inhibition above about 11%; inactive = the rest.

Assay: reduced absorbance of E. coli cultures with phage – HTS, RecBCD inhibitor project, primary screen (AID 651602)
Details: growth absorbance, at 11.9 µM, active compounds read high

Row | SMILES | inhibition
1 | C=CC1=CCN(S(=O)(=O)C(C)(C)C)[C@@H]1CCO | 1.03%
2 | C[C@H]1CN([C@@H](C)CO)C(=O)CCCn2nncc2CO[C@@H]1CN(C)C(=O)Nc1ccc(N2CCN(C)CC2)cc1 | 0.4%
3 | Cc1ccc2nc(CN(C)C(=O)[C@@H](Cc3ccccc3)NC(=O)[C@H]3O[C@@H](n4ccc(=O)[nH]c4=O)[C@H](O)[C@@H]3O)[nH]c2c1 | 2.03%
4 | CCOC(=O)C1CSCCS(=O)(=O)N1Cc1ccc(Cl)cc1 (centres undefined) | 0.55%
5 | CC(C)(C)C(c1nc2ccccc2[nH]1)n1c(Cc2csc3ccccc23)nc2ccccc21 (centres undefined) | -0.16%
6 | C=CCN=C1NC(c2cccc(C(F)(F)F)c2)C(C(=O)OC)=C(C)N1C (centres undefined) | 2.4%
7 | OC(c1ccccc1)(c1ccccc1)C1CCN(CCCOc2ccc(-c3ccsc3)cc2)CC1 | -2.69%
8 | CC(=O)C1=C(C)N(Cc2ccc(Cl)cc2)C(=S)NC1c1ccc(F)cc1 (centres undefined) | 2.81%
9 | CCOC(=O)C1=C(C(=O)OCC)C2N(Cc3ccc(C#N)cc3)c3ccccc3[C@@]23C[C@@H](C(=O)OC)N(S(=O)(=O)c2ccc(F)cc2)C3=N1 (some centres undefined) | 2.71%
10 | Cc1ccc(/C=N/NC(=O)C2=NNC(c3ccccc3)(c3ccccc3)C2)c(O)c1 | 16.3% (active)
11 | C=CCn1c(=O)c(C(=O)NCc2ccc3c(c2)OCO3)c(O)c2ccccc21 | 12.1% (active)
12 | CCCCCCCCN1C(=O)[C@@H](CC(=O)NCc2ccc(C)o2)C[C@@]2(C(=O)OC)C1=C[C@H](C(C)(C)C)O[C@@H]2C | 4.26%
13 | O=C1Nc2ccccc2C1=NN=Cc1ccco1 | -0.54%
14 | C[C@H]1[C@H](c2ccccc2)Oc2cc(Br)ccc2S(=O)(=O)N1Cc1cccc(F)c1 | 1.98%
15 | O=S(=O)(c1cccs1)N1CCCc2nc(-c3ccc(Br)cc3)ccc21 | 3.49%
16 | O=C(Nc1ccc(Br)cn1)c1ccc([N+](=O)[O-])cc1Cl | 1.57%
17 | O=C(NCc1ccccc1)[C@H]1CCCN1C(=O)[C@@H]1CCCN1C(=O)c1ccc(Cl)cc1Cl | 1.72%
18 | CC(C)CNc1cccc2c1S(=O)(=O)N[C@H](CC(C)C)CO2 | 2%
19 | O=C(c1ccccn1)c1ncc(C(F)(F)F)cc1Cl | 2.12%
20 | COC(=O)C1=C(C)N(Cc2ccccc2C(F)(F)F)C(=NCc2ccc(OC)cc2)NC1c1cccc(C(F)(F)F)c1 (centres undefined) | 5.38%
21 | CCN(CC)S(=O)(=O)c1ccc(N2CCCC2)c(NC(=O)c2ccc([N+](=O)[O-])o2)c1 | 0.78%
22 | Clc1cccc2c1C1CC2CCN1Cc1ccccc1 (centres undefined) | 2.92%
23 | CCOC(=O)c1ccc(NC(=O)CCn2c(=O)oc3ccccc32)cc1 | 1.49%
24 | O=C1c2ccccc2NC(c2ccc(-c3cccc(Cl)c3)o2)N1O (centres undefined) | 21% (active)
25 | COC(=O)C(C(=O)OC)c1ccccc1NS(=O)(=O)c1cccc2ccccc12 | 3.8%

Row | SMILES | inhibition
26 | CCOc1ccc(C(CC(=O)O)n2cnnn2)cc1OC (centres undefined) | 3.64%
27 | N#Cc1ccccc1NC(=O)COc1c(Br)cc(Br)c2cccnc12 | -0.78%
28 | CCCCNc1cccc2c1S(=O)(=O)N[C@@H](C)CO2 | 2%
29 | Cc1cn(C2OC[C@@H](O)[C@@H]2CO)c(=O)[nH]c1=O (some centres undefined) | 0.95%
30 | CN1CCCc2nc(-c3ccccc3)ccc21 | 2.87%
31 | COC(=O)[C@]12C[C@H](CC(=O)N3CCN(C(=O)C4CC4)CC3)C(=O)N(Cc3ccc4c(c3)OCO4)C1=C[C@H](C(C)(C)C)O[C@@H]2C | 2.87%
32 | COC(=O)c1cc2c(c3c4ccccc4n(S(=O)(=O)c4cccc(C)c4)c13)C(=O)N(Cc1ccccc1)C2 | 5.66%
33 | O=C(COc1cc(Cl)c(Cl)cc1Cl)NCCc1ccccn1 | -0.15%
34 | COC(=O)C1=C(C)N(Cc2ccc(C(F)(F)F)cc2)C(=NCc2ccc(C(F)(F)F)cc2)NC1c1cccc(Cl)c1 (centres undefined) | 1.58%
35 | O=C1NC(=Nc2ccc(Cl)cc2)SC1Cc1cccc(Cl)c1Cl (centres undefined) | 3.76%
36 | Cc1cccc(NC(=O)Cn2cc(C(=O)c3ccco3)c3ccccc32)c1 | 16.3% (active)
37 | CC(C)[C@@H](C)/C=C/[C@@H](C)[C@H]1CC[C@@H]2[C@]1(C)CCC1[C@]23C=C[C@]2(C[C@@H](O)CC[C@]12C)N(c1ccc([N+](=O)[O-])cn1)O3 (some centres undefined) | -0.39%
38 | Cc1[nH]c2ccccc2c1CC(=O)Nc1ccc(Nc2cccnc2)c(-c2cccc(Cl)c2)c1 | 3.75%
39 | CC1CCCN(c2cccc3c2S(=O)(=O)N(Cc2ccc(F)cc2)[C@@H](C)[C@H](c2ccccc2)O3)C1 (some centres undefined) | 1.59%
40 | Nc1nonc1-n1nnc(C(=O)N/N=C/c2cc(Br)ccc2O)c1CSC1=NCCS1 | 11.6% (active)
41 | NC1=NC(=O)C(Cc2cccc(Cl)c2Cl)S1 (centres undefined) | 14.8% (active)
42 | COc1cc(NC(=O)CSc2ccc(-c3cccnc3)nn2)cc(OC)c1 | 0.39%
43 | O=C(C(=O)N1CCC(CNS(=O)(=O)Cc2ccccc2)CC1)c1cc2ccccc2o1 | 1.63%
44 | CC1(C(=O)NS(=O)(=O)c2ccccc2)CCN1C(=O)c1ccccc1 (centres undefined) | 2.52%
45 | CC(=O)NN1C(=O)c2ccccc2NC1c1ccccc1 (centres undefined) | -1.19%
46 | COc1ccc2c(c1)c(=Cc1ccc(N(C)C)cc1)c1cc(-c3ccccc3)[n+](C)n12 | 23.7% (active)
47 | O=C(Nc1ccc(C2CC2(Cl)Cl)cc1)c1cccc([N+](=O)[O-])c1 (centres undefined) | 1.49%
48 | C=CC1=C(C(=O)O)N2C(=O)[C@@H](NC(=O)/C(=N\OCC(=O)O)c3csc(N)n3)[C@H]2SC1 | 99.8% (active)
49 | Cn1ccc(=Nc2ccc(NC(=O)c3ccc(N=c4ccn(C)c5ccc([N+](=O)[O-])cc45)cc3)cc2)cc1 | 70.7% (active)
